# Laboratory results reported in PubChem BioAssay (NCATS).
# Inconclusive results are not listed. Active and inactive are the calls of the source. Calls follow the shape of the dose curve; as a rule, active = well fitted curve in either direction with a large enough effect (not every such curve was filed as active); inconclusive = small, poorly fitted or top-dose-only effect, or another doubt; inactive = flat fitted curve, though single readings scatter.
# Test: NFAT Signaling Pathway (AID 444);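 also: carbachol stimulus at about its EC50 of 1 µM final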
# Details: Jurkat NFAT-bla M1, carbachol, beta-lactamase ratio, 5 h; at 17.2 µM (top of the series) unless noted
# Summary of the method: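 Read-out: CCF4 FRET ratio (460 nm/530 nm) after 1 h RT dye loading, used for %activity and AC50 from titration series. Cells: Jurkat NFAT-β-lactamase/M1 line, treated with compound plus 1 uM carbachol for 5 h, 37 °C.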
# % is scaled to controls: 0 for no effect and ±100 for the full control effect.
row,Structure (SMILES),"activity change, negative = inhibition"
1,CC(C)CC(NC(=O)OC(C)(C)C)C(=O)NCc1ccccc1 (stereo unspecified),-25.8% (inactive)
2,Cc1ccc(CNC(=O)c2cc3c(=O)n4ccccc4nc3n(CC3CCCO3)c2=N)cc1 (stereo unspecified),21.8% (inactive)
3,CN(C)CCCO[C@H]1[C@H]([C@H](O)CO)O[C@H]2OC(C)(C)O[C@@H]21,5.42% [at 38 µM] (inactive)
4,CCOC(=O)C(O)(C1C(=O)CC(C)(C)CC1=O)C(F)(F)F (stereo unspecified),7.75% (inactive)
5,CC[C@H](C)[C@@H]1O[C@]2(CC[C@@H]1C)C[C@H]1C[C@H](CC=C(C)[C@@H](O[C@@H]3C[C@H](OC)[C@H](O[C@@H]4C[C@H](OC)[C@H](O)[C@H](C)O4)[C@H](C)O3)[C@@H](C)C=CC=C3CO[C@@H]4[C@@H](O)C(C)=C[C@@H](C(=O)O1)[C@]34O)O2,-35.3% (inactive)
6,CCOC(=O)CSc1nc(N)c(C#N)c(-c2ccc(OC)cc2)c1C#N,2.57% (inactive)
7,CCCCCCCCCC(=O)N[C@@H](CN1CCOCC1)[C@@H](O)c1ccccc1,1.34% [at 38 µM] (inactive)
8,CCCCCCCCCCCCCCCCCC(=O)NC[C@@H](COP(=O)([O-])OCC[N+](C)(C)C)OCC,28.6% [at 38 µM] (active)
9,CCOC(=O)CSC1=C(C#N)C(=O)NC(c2ccc(OC)c(OC)c2)S1 (stereo unspecified),-123% (active)
10,COc1ccc(CCCNC(=O)CC#N)cc1OC,-4.61% (inactive)
11,COc1ccc(-c2nn3c(COc4ccccc4)nnc3s2)cc1OC,6.83% (inactive)
12,CC1(C)Cc2c(C#N)c(NCC3CCCO3)nc(-c3ccco3)c2CO1 (stereo unspecified),5.63% (inactive)

# Test: Stat Signaling Pathway (AID 446);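 also: ME-180 cervical cancer cells given 40 pM IL-6 alongside compound; SIE-controlled beta-lactamase reporter measured as 460/530 nm FRET emission ratio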
# Details: ME-180 (cervical carcinoma) SIE beta-lactamase reporter, IL-6 stimulated, 5 h; at 17.2 µM (top of the series) unless noted
# Summary of the method: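 Normalization used AC90 stimulation (300 pM IL-6) and AC90 inhibition (125 nM pan-JAK inhibitor at 40 pM IL-6). The underlying signal is SIE-driven beta-lactamase in ME-180 cells after 5 h IL-6 exposure with compound.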
row,Structure (SMILES),"activity, negative = inhibition"
1,CCN(CC)c1ccc(C2Nc3cccc4cccc(c34)N2)c(O)c1,-17.7% (inactive)
2,COc1ccccc1-c1nnc2n1N=C(c1ccc(O)c(O)c1)CS2,-15.4% (inactive)
3,CC(=O)O[C@H]1C(=O)[C@]2(C)[C@H]([C@H](OC(=O)c3ccccc3)[C@]3(O)C[C@H](OC(=O)[C@H](O)[C@@H](NC(=O)c4ccccc4)c4ccccc4)C(C)=C1C3(C)C)[C@]1(OC(C)=O)CO[C@@H]1C[C@@H]2O,-2.52% (inactive)
4,COc1ccc(/C=N/n2cncn2)cc1CSc1ccccn1,10.6% (inactive)
5,COc1ccc(CSc2nnc3n(C)c(=O)c4c5c(sc4n23)CCCC5)cc1,0.924% (inactive)
6,CN(CCOC(=O)c1cccc(Br)c1)C(C)(C)C,7.11% (inactive)
7,CCCCN(CCCC)C(=O)CSc1nnc2n(C)c(=O)c3c4c(sc3n12)CCCC4,-16.8% (inactive)
8,CCCCCCOc1ccc(C(=O)n2cnc(N)n2)cc1,27.4% (inactive)
9,COc1ccc(Nc2oc(-c3cccs3)nc2C#N)cc1,-1.34% (inactive)
10,Cc1nc(N2CCN(Cc3ccccc3)CC2)c(C#N)c2c1COC(C)(C)C2,-15.6% (inactive)
11,CNC(=O)Nc1cccc(NC(=O)NC)n1,0.623% (inactive)
12,CCCCNC(=O)C(C#N)c1nc2ccccc2nc1N1CCN(Cc2ccc3c(c2)OCO3)CC1 (stereo unspecified),-8.12% (inactive)
13,O=S(=O)(c1ccc(Cl)cc1)N1CCC(N2CCCCCC2)CC1,3.47% (inactive)
14,CC1(C)Cc2c(C#N)c(OCC(=O)c3ccccc3)nc(-c3ccoc3)c2CO1,12.9% (inactive)
15,CCCCSc1nnc2n(CCc3ccccc3)c(=O)c3c4c(sc3n12)COC(C)(C)C4,-12.7% (inactive)
16,CC[C@H]1OC(=O)C[C@@H](O)[C@H](C)[C@@H](O[C@@H]2O[C@H](C)C[C@H](N(C)C)[C@H]2O)[C@@H](CC=O)C[C@@H](C)C(=O)C=C[C@]2(C)O[C@H]2[C@@H]1C,1.05% (inactive)
17,CCN1CCc2c(C#N)c(N3CCOCC3)nc(NCc3ccccc3)c2C1,1.47% (inactive)
18,N#Cc1cc(Oc2cccc3cccnc23)c(-n2nnc3ccccc32)cc1C#N,11.7% (inactive)
19,CCCc1cc(Nc2c(C)n(C)n(-c3ccccc3)c2=O)n2c(nc3ccccc32)c1C#N,0.163% (inactive)
20,Cn1c(N2CCOCC2)nc2c1c(=O)n(Cc1ccc(Cl)cc1)c(=O)n2C,23.9% (inactive)
21,C[C@]12CC[C@@H]3c4ccc(O)cc4CC[C@H]3[C@@H]1CC[C@@H]2OC(=O)CCC(=O)O,-12.1% (inactive)
22,C(=N\n1cnnc1)/c1ccccn1,7.02% (inactive)
23,Fc1ccccc1-c1nc(NCCCN2CCOCC2)c2ccccc2n1,-7.69% (inactive)
24,CN(C)CCCOC(=O)c1ccc(Cl)cc1Cl,2.76% (inactive)
